In PubChem BioAssay AID1626 (SRMLSC, 2009):
The campaign covered roughly 220,000 compounds. About 2,000 (0.91%) were called active. Inconclusive results (about 2%) are left out. Rule as the data show it: inconclusive = inhibition above about 80% without an active follow-up result; inactive = below that; test concentration not stated here. The list is a sample of the results. Measured potencies and affinities stand elsewhere.

assay: M. tuberculosis H37Rv growth inhibitors, H37Rv strain (AID 1626); settings: active compounds read high, concentration not given here;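 also: bacteria incubated seven days before Alamar blue readout; 0% = bacteria only wells and 100% = bacteria with antibiotic wells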

| Compound | inhibition |
| --- | --- |
| O=C1N=C(N2CCN(c3cccc4ccccc34)CC2)S/C1=C/c1cccs1 | 85.6% (inactive) |
| O=C1N=C(N2CCN(c3ccccc3)CC2)S/C1=C/c1cccs1 | 50.8% (inactive) |
| CCOc1ccc(NC(=O)NCCN2C(C)CCCC2C)cc1 (stereo not given) | -2.64% (inactive) |
| N#Cc1c(NC(=O)CSCC(=O)O)sc2c1CCCC2 | -15.3% (inactive) |
| O=C(Nc1nc2ccccc2[nH]1)c1ccccc1 | 19.3% (inactive) |
| COc1ccc2oc(C(=O)Nc3nc4ccccc4[nH]3)c(C)c2c1 | 51.1% (inactive) |
| Cc1c(C(=O)Nc2ccncc2)oc2ccccc12 | -1.93% (inactive) |
| C/C(=N\Nc1nc2ccccc2[nH]1)c1cc2ccccc2o1 | 56.4% (inactive) |
| O=C(/C=C\c1ccc2c(c1)OCO2)Nc1nnc(SCC(=O)OCc2ccccc2)s1 | 20.4% (inactive) |
| CCOc1ccc(OCC)c(S(=O)(=O)NC2CC(C)(C)NC(C)(C)C2)c1 | -3.13% (inactive) |
| COc1cccc(CNC(=O)Cn2nc(-c3ccc(Cl)cc3)ccc2=O)c1 | 4.51% (inactive) |
| CCOC(=O)C(C)Sc1nc(=O)n2cc(C)ccc2n1 (stereo not given) | 3.92% (inactive) |
| Cc1ccc([N+](=O)[O-])cc1NCC(=O)NN | -8.54% (inactive) |
| c1ccc2c(SCc3cn4ccccc4n3)nncc2c1 | -2.83% (inactive) |
| N=C(N)SCc1nc2ccccn2c1Br | -11.2% (inactive) |
| CC(C)c1ccc2c(c1)C(c1cccs1)=NNC(c1ccncc1)=N2 | 0.38% (inactive) |
| COc1ccc(-c2nnc3ccc(SC(C(C)=O)C(C)=O)nn23)cc1OC | 2.29% (inactive) |
| COc1ccc(NC(C)=O)cc1C#N | 0.78% (inactive) |
| O=C1OC2(CCCCC2)OC(=O)C1=CNc1ccc2c(c1)OCO2 | 55.9% (inactive) |
| NS(=O)(=O)c1ccc(NC=C2C(=O)OC3(CCCCC3)OC2=O)cc1 | 4.66% (inactive) |

| Compound | inhibition |
| --- | --- |
| COCCCNC(=O)Cn1cc(C(C)=O)c2ccccc21 | -10.3% (inactive) |
| CC1CCCC(NC(=O)COC(=O)[C@@H](NC(=O)c2ccco2)C(C)C)C1C (stereo not given in full) | -2.77% (inactive) |
| CCc1cc2cc(C(=O)N3CCN(c4ccccc4)CC3)sc2s1 | 2.92% (inactive) |
| CC(C)(C)c1ccc(C(=O)Nc2ccc(F)cc2)s1 | 12.9% (inactive) |
| Cc1ccc(NC(=O)c2cccs2)cc1 | -1.3% (inactive) |
| CCc1cc2cc(C(=O)Nc3ccccc3F)sc2s1 | 0.32% (inactive) |
| Cc1cc(C(F)(F)F)nc(SCc2ccc(C(=O)O)o2)n1 | -10.7% (inactive) |
| COc1ccc(Cn2c(=S)[nH]c3ccsc3c2=O)cc1 | -1.7% (inactive) |
| O=c1[nH]cc(COCC(F)(F)C(F)(F)C(F)(F)F)c(=O)[nH]1 | 5.87% (inactive) |
| Cc1ccc(S(=O)(=O)N2CCC(C(=O)NNC(=O)c3ccccc3)CC2)cc1 | 0.71% (inactive) |
| C/C(=N\NC(=O)c1cc(-c2ccncc2)nc2ccccc12)c1ccc(OC(F)F)cc1 | 0.28% (inactive) |
| C#CCNC(=O)C1=C[C@H](c2ccc3c(c2)OCO3)C[C@H](OCCCCO)O1 | -6.12% (inactive) |
| CCc1cccc(C)c1NC(=O)COC(=O)c1c2c(nc3ccccc13)/C(=C\c1cccs1)CCC2 | 1.95% (inactive) |
| CCCCNC(=O)COC(=O)c1c2c(nc3ccccc13)/C(=C/c1cccs1)CC2 | 36.5% (inactive) |
| COc1ccc(NC(=O)COC(=O)c2c3c(nc4ccccc24)CCCC3)cc1 | -13.1% (inactive) |
| CC(C)CNC(=O)COC(=O)c1c2c(nc3ccccc13)/C(=C/c1cccs1)CC2 | 32.2% (inactive) |
| COc1ccc(-c2[nH]ncc2CN2CCC(N3CCSCC3)CC2)cc1F | -4.08% (inactive) |
| CCOC(=O)C(/C=C(\C#N)C(=O)OCC)=C(/N)N1CCN(c2ccc(OC)cc2)CC1 | 6.53% (inactive) |
| CCOC(=O)C(/C=C(\C#N)C(=O)OCC)=C(/N)N1CCN(c2ccccc2)CC1 | -0.44% (inactive) |
| COc1ccc(C(=O)Nc2ccc(Cl)cn2)cc1Cl | 12.4% (inactive) |

| Compound | inhibition |
| --- | --- |
| COC(=O)c1cc(NC(=O)CSc2nc(C)cc(=O)[nH]2)cc(C(=O)OC)c1 | -18.1% (inactive) |
| CC(=O)Nc1ccc(N/C(N)=N/c2nc(C)cc(C)n2)cc1 | 4.6% (inactive) |
| Cc1ccc(N/C(N)=N/c2nc(C)cc(C)n2)cc1 | -3.3% (inactive) |
| Cn1ccnc1Sc1ccc(/C=N/NC(=O)c2ccccc2[N+](=O)[O-])cc1[N+](=O)[O-] | -13.1% (inactive) |
| NC(=O)CSc1nnc(COc2ccccc2)n1CCc1ccccc1 | -4.55% (inactive) |
| Cc1ccc(CNC(=O)C23CN(Cc4ccccc4)CC2C(c2ccc([N+](=O)[O-])cc2)=NO3)cc1 (stereo not given) | 7.16% (inactive) |
| CCc1c(C)c(C#N)c2nc3ccccc3n2c1N(C)C | -1.31% (inactive) |
| CCCCCc1c(C)c(C#N)c2nc3ccccc3n2c1-n1ccnc1C | -1.65% (inactive) |
| Cc1c(Cc2ccccc2)c(NCCN(C)C)n2c(nc3ccccc32)c1C#N | -1.57% (inactive) |
| Cc1cc(NCCCO)n2c(nc3ccccc32)c1C#N | 1.01% (inactive) |
| COC(=O)c1cc(C(=O)OC)cc(N2C(=O)CN=C2Nc2nc(C)cc(C)n2)c1 | -5.98% (inactive) |
| Cc1cc(C)c(NC(=O)c2c[nH]c(=S)n2-c2ccc(F)cc2)c(C)c1 | -1.12% (inactive) |
| COc1ccc(-c2nc(C#N)c(NCCN(C)C)o2)cc1 | -2.85% (inactive) |
| COc1cccc(-c2csc(N3CCN(C(=O)Nc4ccc(F)cc4)CC3)n2)c1 | 20.3% (inactive) |
| COc1cccc(-c2csc(N3CCN(C(=O)Nc4ccccc4OC)CC3)n2)c1 | 0.17% (inactive) |
| COc1cccc(-c2csc(N3CCN(C(=O)Nc4ccc(Cl)cc4)CC3)n2)c1 | 80% (inactive) |
| COc1cccc(NC(=O)N2CCN(c3nc(-c4cccc(OC)c4)cs3)CC2)c1 | 79.8% (inactive) |
| CCOP(=O)(OCC)C1(O)C(=O)Nc2ccc(Br)cc21 (stereo not given) | 0.14% (inactive) |
| CCC1(C)Cc2c(sc3nnn(CC(=O)Nc4ccccc4)c(=O)c23)CO1 (stereo not given) | -3.81% (inactive) |
| CCOc1ccc(NC(=O)C(CC(=O)O)Cc2ccccc2)cc1 (stereo not given) | -4.45% (inactive) |
